IMPase Li cell – cell-permeable IMPase inhibitors with lithium potentiation; 210,000 compounds, 0.35% hits; CHO-M1 cells, IP1 TR-FRET (IP-One), carbachol + lithium; Potency, µM (top dose mostly 59.4 µM), hits mostly inhibitors;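 also: IP1 builds up when IMPase is blocked and the TR-FRET signal falls; nearly all actives have a fitted effect of over 50% in size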
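CHO-M1, 2000 cells/well, 16–30 h culture; cpd + low Li+, 30 min 37C; lysis with d2-IP1/Eu-anti-IP1 Ab, 10 min RT; TR-FRET 665/620 ratio and 620 channel; AC50 via Hill.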
HPGD inh – blocks human HPGD enzyme activity | purified HPGD, NADH fluorescence kinetic, PGE2 substrate | AID 894 | 150,000 compounds, 4.3% hits | P15428 | Potency, µM, actives largely listed as inhibitors; active = well fitted inhibition curve with a large enough effect, not every such curve was filed as active; inconclusive = small, poorly fitted or top-dose-only effect, or another doubt; inactive = no such curve, though single readings can be large or run the other way
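NADH formation kinetics: reaction with 30 uM PGE2 and 1 mM NAD+ (final), 20 nM enzyme, Tris-HCl pH 8 with Tween 20, after 15 min compound preincubation at room temperature. Fluorescence change, last versus first of five reads.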
PNC assembly inh – inhibitors of perinucleolar compartment assembly. PC3M PTB-GFP, PNC prevalence imaging, 16 h; stronger effect = lower value. activity change (PNC), negative = inhibition, % at 10 µM. 140,000 compounds, 3.1% hits;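 active = readout at or below -70, meaning at least 70% loss of cells showing the perinucleolar compartment, a nuclear body marking cancer cells; inconclusive = readout between -30 and a set limit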
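Compounds are pinned in duplicate onto adhered PC3M cells stably expressing GFP-tagged PTB and incubated 16 h at 37 C. Cells are then fixed, nuclei stained with Hoechst, and PNC-positive cells counted.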
IMPase cell inh – IMPase inhibition in cells | inhibition (IP1 accumulation), % at 46.1 µM | AID 901 | 120,000 tested, under 10 active | P97697 | CHO-M1 cells, IP1 accumulation, HTRF TR-FRET ratio; active = well fitted curve in the direction sought with a large enough effect in the signal ratio, not every such curve was filed as active; inconclusive = small, poorly fitted or top-dose-only effect, or a change in a side signal; inactive = no such curve, though single readings can be large or run the other way; the % refers to the signal ratio;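 also: cells stimulated with carbachol in lithium chloride buffer; higher means more IMPase inhibition seen as more IP1 and lower FRET ratio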
Target sequence (P97697 whole entry, looked up): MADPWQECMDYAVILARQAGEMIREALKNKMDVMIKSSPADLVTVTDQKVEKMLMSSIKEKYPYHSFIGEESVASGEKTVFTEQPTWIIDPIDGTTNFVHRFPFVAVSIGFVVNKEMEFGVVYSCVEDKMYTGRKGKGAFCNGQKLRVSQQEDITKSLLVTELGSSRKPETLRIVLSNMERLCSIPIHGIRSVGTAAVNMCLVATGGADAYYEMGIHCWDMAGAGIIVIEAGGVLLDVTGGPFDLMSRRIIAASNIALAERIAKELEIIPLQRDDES
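Seeded CHO-M1 cells were dosed with compound at up to 46 uM, stimulated with carbachol for 30 min, then lysed in IP-One detection reagents. Higher IP1 lowers the TR-FRET signal.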
NPSR antagonist – antagonists of human neuropeptide S receptor cAMP signaling; CHO-NPSR cells, cAMP TR-FRET, antagonist mode; Potency, µM (series often up to 38.3 µM), actives largely listed as inhibitors; 220,000 compounds, 1% hits; AID 1461; also: nearly all actives have a fitted effect of over 50% in size
ALDH1A1 block – blocks purified human ALDH1A1 activity; Purified ALDH1A1, NADH fluorescence, propionaldehyde substrate; 220,000 compounds, 7.3% hits; Potency, µM (series often up to 75.3 µM), most hits filed as inhibitors; P00352; active = well fitted inhibition curve with a large enough effect, not every such curve was filed as active; inconclusive = small, poorly fitted or top-dose-only effect, or another doubt; inactive = no such curve, though single readings can be large or run the other way
Target sequence (P00352 whole entry, looked up): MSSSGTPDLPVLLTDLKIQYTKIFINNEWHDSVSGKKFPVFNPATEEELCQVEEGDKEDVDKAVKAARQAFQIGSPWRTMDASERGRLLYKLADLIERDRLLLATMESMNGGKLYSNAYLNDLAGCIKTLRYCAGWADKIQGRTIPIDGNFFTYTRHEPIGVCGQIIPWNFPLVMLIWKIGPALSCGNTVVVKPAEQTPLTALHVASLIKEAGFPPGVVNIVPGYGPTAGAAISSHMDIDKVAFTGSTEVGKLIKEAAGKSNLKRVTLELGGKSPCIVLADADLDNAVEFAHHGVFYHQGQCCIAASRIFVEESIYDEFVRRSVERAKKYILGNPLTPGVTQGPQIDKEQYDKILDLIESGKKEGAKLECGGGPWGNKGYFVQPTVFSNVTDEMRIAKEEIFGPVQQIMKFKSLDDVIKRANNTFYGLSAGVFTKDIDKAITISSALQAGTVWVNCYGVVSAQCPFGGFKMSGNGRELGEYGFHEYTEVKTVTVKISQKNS
Hits are given with their value; [ ] = remark or other dose. This is a sample that favours compounds with a hit; in the whole collection about 11% have one here. Unless noted, calls follow the shape of the dose curve; as a rule, active = well fitted curve in the direction sought with a large enough effect; inconclusive = small, poorly fitted or top-dose-only effect, or another doubt; inactive = no such curve, though single readings can be large; an effect the other way counts as inactive or inconclusive.

What do the screens show for `CCSc1nc(-c2ccccc2)nc(C(Cl)Cl)n1`?
IMPase Li cell: inactive; HPGD inh: inactive; PNC assembly inh: inactive; IMPase cell inh: inactive; NPSR antagonist: inactive; ALDH1A1 block: inactive

Results for Cc1ccccc1N1C(=O)CC(N(O)c2ccccc2)C1=O (configuration not stated) ?
IMPase Li cell: inactive; HPGD inh: inactive; PNC assembly inh: inactive; IMPase cell inh: inactive; NPSR antagonist: inactive; ALDH1A1 block: inconclusive

How did O=C(/C=C/c1ccnc2ccccc12)c1cccs1 do in these assays?
IMPase Li cell: inactive; NPSR antagonist: inconclusive; ALDH1A1 block: 28.2µM

What do the screens show for `O=C1N/C(=C/c2ccc(N3CCOCC3)o2)C(=O)N1c1ccccc1`?
IMPase Li cell: inactive; HPGD inh: inconclusive; PNC assembly inh: inconclusive; NPSR antagonist: inactive; ALDH1A1 block: 7.1µM

Results for Cn1c(SCC(=O)c2ccc(-c3ccccc3)cc2)nnc1-c1ccco1 ?
IMPase Li cell: inactive; HPGD inh: inactive; PNC assembly inh: inconclusive; IMPase cell inh: inactive; NPSR antagonist: inactive; ALDH1A1 block: 10µM

Results for COc1ccc(/C(O)=C2\C(=O)C(=O)N(CCCN(C)C)C2c2ccccc2F)cc1Cl (configuration not stated) ?
IMPase Li cell: inconclusive; HPGD inh: inactive; PNC assembly inh: inactive; IMPase cell inh: inactive; NPSR antagonist: inactive; ALDH1A1 block: inactive

Results for CCc1nnc(NC(=O)CSc2nccn2-c2cccc(C)c2C)s1 ?
IMPase Li cell: inactive; HPGD inh: inactive; PNC assembly inh: inactive; IMPase cell inh: inactive; NPSR antagonist: inactive; ALDH1A1 block: 16µM

What do the screens show for `Cc1ccc(-c2nnn(CC(=O)Nc3cccc4c3CCCC4)n2)o1`?
IMPase Li cell: inactive; HPGD inh: inactive; PNC assembly inh: inactive; IMPase cell inh: inactive; NPSR antagonist: inactive; ALDH1A1 block: inactive

How did CCOC(=O)C1=C(CSc2nc(CC)c(C)cc2C#N)OC(N)=C(C#N)C1c1ccccc1 (configuration not stated) do in these assays?
IMPase Li cell: inactive; HPGD inh: inactive; PNC assembly inh: inactive; IMPase cell inh: inactive; NPSR antagonist: inactive; ALDH1A1 block: inconclusive

Results for Brc1ccc(-c2nn3c(-c4ccco4)nnc3s2)o1 ?
IMPase Li cell: 11µM; HPGD inh: inactive; PNC assembly inh: inactive; IMPase cell inh: inconclusive; NPSR antagonist: inconclusive; ALDH1A1 block: inconclusive

How did COc1ccc(C(=O)/C=C/c2ccccc2)cc1 do in these assays?
IMPase Li cell: inactive; HPGD inh: inactive; ALDH1A1 block: 18µM

What do the screens show for `CS(=O)(=O)N1CCC2(CCN(c3cccc(-c4ccccc4)c3)CC2)CC1`?
IMPase Li cell: inactive; HPGD inh: inconclusive; ALDH1A1 block: inactive

How did CN(C)CCNC(=O)C(=O)NCC1OCCN1S(=O)(=O)c1ccc2c(c1)OCCO2 (configuration not stated) do in these assays?
NPSR antagonist: inactive

How did COc1cc2[nH]c3c(Cl)ncnc3c2cc1OC do in these assays?
IMPase Li cell: inactive; HPGD inh: inactive; PNC assembly inh: inactive; NPSR antagonist: inactive; ALDH1A1 block: inconclusive

Results for O=C(COc1ncnc2scc(-c3ccccc3)c12)NCCN1C(=O)CSC1=O ?
IMPase Li cell: inactive; NPSR antagonist: inactive; ALDH1A1 block: inactive

Results for Cc1oc2ccccc2c1CNC(=O)N(C)C ?
NPSR antagonist: inactive

How did CCN(C(=O)CSc1nc2nc(C)cc(C)n2n1)c1cccc(C)c1 do in these assays?
IMPase Li cell: inactive; HPGD inh: 25µM; PNC assembly inh: inactive; IMPase cell inh: inactive; NPSR antagonist: inactive; ALDH1A1 block: inconclusive

What do the screens show for `COc1ccc(/C=N/Nc2nc(=O)[nH]nc2C)cc1[N+](=O)[O-]`?
IMPase Li cell: inactive; HPGD inh: inactive; PNC assembly inh: inactive; IMPase cell inh: inactive; NPSR antagonist: inactive; ALDH1A1 block: inconclusive

How did CCNS(=O)(=O)c1cccc(C(=O)c2c(C)cc3ccccn23)c1 do in these assays?
IMPase Li cell: inactive; HPGD inh: inactive; PNC assembly inh: -90; NPSR antagonist: inactive; ALDH1A1 block: inactive

How did O=C(Cc1ccc([N+](=O)[O-])cc1)Nc1ccc(Cl)cc1 do in these assays?
IMPase Li cell: inactive; NPSR antagonist: inactive; ALDH1A1 block: inconclusive

Results for Cc1nc2ccccc2n1S(=O)(=O)c1ccc(Br)cc1 ?
IMPase Li cell: inactive; HPGD inh: inactive; PNC assembly inh: -109.0; NPSR antagonist: inactive; ALDH1A1 block: inactive

Results for O=C(NCC1CCCO1)c1sc(=S)n2c1[nH]c(=O)c1ccc(C(=O)N3CCCCC3)cc12 (configuration not stated) ?
IMPase Li cell: inactive; HPGD inh: 0.45µM; PNC assembly inh: inactive; IMPase cell inh: inactive; NPSR antagonist: inconclusive; ALDH1A1 block: inconclusive

Results for Cc1cccc(OCC(=O)Nc2cc(S(=O)(=O)N3CCCCC3)ccc2N2CCN(C)CC2)c1 ?
IMPase Li cell: inactive; NPSR antagonist: inactive; ALDH1A1 block: 11.2µM

How did O=C(NCC1CC1)c1ccc(Oc2cc(Cl)cc(Cl)c2)o1 do in these assays?
NPSR antagonist: inactive; ALDH1A1 block: inconclusive

Results for Cc1ccc(C(=O)N2CCN(c3ccc([N+](=O)[O-])c(NCc4cccnc4)c3)CC2)cc1 ?
IMPase Li cell: inactive; HPGD inh: inactive; PNC assembly inh: inactive; NPSR antagonist: inactive; ALDH1A1 block: 13µM

What do the screens show for `CC12C=CC(=O)C=C1[C@@H](F)CC1C2C(O)CC2(C)C1CC[C@]2(O)C(=O)CO` (some centres not stated)?
IMPase Li cell: inactive; HPGD inh: inactive; ALDH1A1 block: inactive

Results for C=CCNC(=S)Nc1sc2c(c1C(=O)OCC)CCN(C(=O)OCC)C2 ?
IMPase Li cell: inconclusive; HPGD inh: inactive; PNC assembly inh: inactive; IMPase cell inh: inconclusive; NPSR antagonist: inactive; ALDH1A1 block: 20µM

What do the screens show for `COc1ccc(-c2cc(=O)c3c(OC)c(OC)c(OC)c(OC)c3o2)cc1`?
IMPase Li cell: inactive; HPGD inh: inactive; ALDH1A1 block: 1.41µM

How did c1ccc(NCCCNc2ccccc2)cc1 do in these assays?
IMPase Li cell: inactive; HPGD inh: inactive; PNC assembly inh: inactive; IMPase cell inh: inactive; NPSR antagonist: inactive; ALDH1A1 block: 20µM

How did CCOC(=O)CN1C(=O)c2ccccc2C1=O do in these assays?
IMPase Li cell: inactive; HPGD inh: inactive; PNC assembly inh: inconclusive; IMPase cell inh: inactive; NPSR antagonist: inactive; ALDH1A1 block: inactive

What do the screens show for `CC(C)CC(OC(=O)c1nsc(Cl)c1Cl)C(=O)NCc1cccs1` (configuration not stated)?
IMPase Li cell: inactive; HPGD inh: 5µM; PNC assembly inh: inactive; IMPase cell inh: inactive; NPSR antagonist: inactive; ALDH1A1 block: inconclusive

Results for Cn1c(SCC2CCCO2)nnc1-c1cccc([N+](=O)[O-])c1 (configuration not stated) ?
IMPase Li cell: inactive; NPSR antagonist: inactive; ALDH1A1 block: inconclusive

Screening results: PubChem, National Center for Advancing Translational Sciences (NCATS)
